Assay results as given in PubChem BioAssay (EPA / NIEHS).
Several values for one entry are separate records, joined by “and”; a condition that tells them apart may be missing. Equal values may be shown once. A structure can be active in one record and inactive in another. Activity calls are given as the source filed them. The calls were made as follows: active = hit-call score of the fitted dose curve at least 0.9, where 1 is the maximum; inactive = score below 0.9.

What was measured:
[1] = read-out: Macrophage colony-stimulating factor (MCSF), CSF1 (gene 1435); assay: BSK_hDFCGF_MCSF: BioMAP Diversity Plus: hDFCGF Assay for Macrophage colony-stimulating factor (MCSF) Biomarker Activity (AID 2283060); conditions: primary human foreskin fibroblasts; actives raise or lower the signal
In short: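 Primary human foreskin fibroblasts dosed with chemical; 24 h later, M-CSF quantified by ELISA; curves fitted in both directions vs DMSO negative control.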

[2] = BSK_hDFCGF_SRB: Viability Assessment in the BioMAP Diversity Plus: hDFCGF Assay (AID 2283061); conditions: primary human foreskin fibroblasts;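 also: cells exposed to compound for 24 h before the read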
In short: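 Readout is SRB absorbance at 560 nm, reflecting total protein in parallel cultures of human foreskin fibroblasts harvested 24 h after chemical dosing. Activity was fitted bidirectionally relative to DMSO.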

[3] = read-out: TIMP metallopeptidase inhibitor 1 (TIMP1), TIMP1 (gene 7076); assay: BSK_hDFCGF_TIMP1: BioMAP Diversity Plus: hDFCGF Assay for TIMP metallopeptidase inhibitor 1 (TIMP1) Biomarker Activity (AID 2283062); conditions: primary human foreskin fibroblasts; actives raise or lower the signal
In short: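 Human skin fibroblasts (primary), hDFCGF system; compound exposure 24 h; TIMP-1 by ELISA; bidirectional fit vs DMSO negative control; overt cytotoxicity by SRB in parallel wells.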

[4] = read-out: Monokine induced gamma interferon (MIG), CXCL9 (gene 4283); assay: BSK_hDFCGF_MIG: BioMAP Diversity Plus: hDFCGF Assay for Monokine induced gamma interferon (MIG) Biomarker Activity (AID 2283063); conditions: primary human foreskin fibroblasts; actives raise or lower the signal
In short: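 Chemicals were added to primary human foreskin fibroblast cultures, which were sampled 24 h later. MIG levels were then quantified by ELISA and responses fitted in both directions relative to DMSO.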

[5] = read-out: Matrix Metallopeptidase 1 (MMP1), MMP1 (gene 4312); assay: BSK_hDFCGF_MMP1: BioMAP Diversity Plus: hDFCGF Assay for Matrix Metallopeptidase 1 (MMP1) Biomarker Activity (AID 2283064); conditions: primary human foreskin fibroblasts; actives raise or lower the signal
In short: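 MMP1 levels quantified by ELISA 24 h after dosing human dermal fibroblast cultures, with parallel SRB total-protein staining for overt cytotoxicity. Data fitted in both directions against DMSO baseline.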

[6] = read-out: Vascular cell adhesion molecule 1 (VCAM1), VCAM1 (gene 7412); assay: BSK_hDFCGF_VCAM1: BioMAP Diversity Plus: hDFCGF Assay for Vascular cell adhesion molecule 1 (VCAM1) Biomarker Activity (AID 2283065); conditions: primary human foreskin fibroblasts; actives raise or lower the signal;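 as to AC50: VCAM-1 protein level quantified by ELISA after 24 h chemical exposure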
In short: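 Human foreskin fibroblast primary cells, chemical exposure 24 h; VCAM-1 by ELISA; bidirectional fit, DMSO = negative control/baseline.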

[7] = read-out: Plasminogen activator inhibitor-1 (PAI1), SERPINE1 (gene 5054); assay: BSK_hDFCGF_PAI1: BioMAP Diversity Plus: hDFCGF Assay for Plasminogen activator inhibitor-1 (PAI1) Biomarker Activity (AID 2283066); conditions: primary human foreskin fibroblasts; actives raise or lower the signal
In short: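 ELISA readout of PAI-1 from primary human skin fibroblast cultures, 24 h after compound addition. Gain or loss of signal was fitted bidirectionally against DMSO baseline.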

[8] = read-out: Intercellular Adhesion Molecule 1 (ICAM1), ICAM1 (gene 3383); assay: BSK_KF3CT_ICAM1: BioMAP Diversity Plus: KF3CT Assay for Intercellular Adhesion Molecule 1 (ICAM1) Biomarker Activity (AID 2283067); conditions: primary human keratinocytes with fibroblasts; actives raise or lower the signal
In short: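 ICAM-1 levels are measured by ELISA 24 h after dosing a primary human co-culture of keratinocytes and foreskin fibroblasts. Activity in either direction is fitted relative to DMSO vehicle.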

[9] = read-out: Interferon-gamma inducible Protein 10 (IP10), CXCL10 (gene 3627); assay: BSK_KF3CT_IP10: BioMAP Diversity Plus: KF3CT Assay for Interferon-gamma inducible Protein 10 (IP10) Biomarker Activity (AID 2283068); conditions: primary human keratinocytes with fibroblasts; actives raise or lower the signal
In short: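 Signal is secreted/surface IP-10 by ELISA in a human primary skin co-culture of keratinocytes and foreskin fibroblasts, taken 24 h post-dosing; DMSO served as negative control.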

[10] = BSK_KF3CT_SRB: Viability Assessment in the BioMAP Diversity Plus: KF3CT Assay (AID 2283069); conditions: primary human keratinocytes with fibroblasts;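 also: total protein by sulforhodamine B staining as a cytotoxicity measure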
In short: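 Cytotoxicity was gauged by SRB staining (0.1% SRB, 10% TCA fixation, 560 nm) of parallel cultures at 24 h. The cells were primary human skin keratinocytes co-cultured with fibroblasts, and activity was fitted in both directions against DMSO.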

[11] = read-out: TIMP metallopeptidase inhibitor 2 (TIMP2), TIMP2 (gene 7077); assay: BSK_KF3CT_TIMP2: BioMAP Diversity Plus: KF3CT Assay for TIMP metallopeptidase inhibitor 2 (TIMP2) Biomarker Activity (AID 2283071); conditions: primary human keratinocytes with fibroblasts; actives raise or lower the signal
In short: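 ELISA readout of TIMP-2 in keratinocyte plus foreskin fibroblast co-cultures (human skin primary cells), 24 h post-dose. Gain or loss of signal fitted relative to DMSO.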

[12] = read-out: C-C motif chemokine 2 (Homo sapiens) (UniProt P13500); assay: BSK_KF3CT_MCP1: BioMAP Diversity Plus: KF3CT Assay for Monocyte Chemoattractant Protein 1 (MCP1/CCL2) Biomarker Activity (AID 2283073); conditions: primary human keratinocytes with fibroblasts; actives raise or lower the signal
In short: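 ELISA readout of MCP-1 after 24 h chemical dosing of a human skin primary co-culture of keratinocytes and foreskin fibroblasts. Activity was fitted in both directions against DMSO.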

[13] = read-out: Matrix Metallopeptidase 9 (MMP9), MMP9 (gene 4318); assay: BSK_KF3CT_MMP9: BioMAP Diversity Plus: KF3CT Assay for Matrix Metallopeptidase 9 (MMP9) Biomarker Activity (AID 2283074); conditions: primary human keratinocytes with fibroblasts; actives raise or lower the signal;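 as to AC50: MMP9 protein level quantified by ELISA in the co-culture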
In short: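 MMP-9 quantified by ELISA after 24 h chemical treatment of primary human skin keratinocyte/fibroblast co-cultures; gain or loss fitted against DMSO, with parallel SRB staining (0.1% SRB, 560 nm) for overt cytotoxicity.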

[14] = read-out: urokinase plasminogen activator (uPA), PLAU (gene 5328); assay: BSK_KF3CT_uPA: BioMAP Diversity Plus: KF3CT Assay for urokinase plasminogen activator (uPA) Biomarker Activity (AID 2283075); conditions: primary human keratinocytes with fibroblasts; actives raise or lower the signal
In short: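 ELISA read-out of uPA 24 h after dosing human skin keratinocytes co-cultured with foreskin fibroblasts. Signal change fitted both ways relative to DMSO; sulforhodamine B on parallel cultures marks overt cytotoxicity.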

CD40, CD40 (gene 958) = assay: BSK_LPS_CD40: BioMAP Diversity Plus: LPS Assay for CD40 Biomarker Activity (AID 2283076); conditions: primary human HUVEC with PBMC; actives raise or lower the signal
In short: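 Cells were dosed, incubated 24 h, then assayed for CD40 by ELISA. Gain or loss of signal was analysed relative to DMSO controls. The culture paired human umbilical vein endothelium with peripheral blood mononuclear cells.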

[15] = read-out: E-selectin (Homo sapiens) (UniProt P16581); assay: BSK_LPS_Eselectin: BioMAP Diversity Plus: LPS Assay for Eselectin Biomarker Activity (AID 2283077); conditions: primary human HUVEC with PBMC; actives raise or lower the signal
In short: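 Primary human vascular co-culture (endothelium plus PBMC) was dosed with chemical, then E-selectin quantified by ELISA at 24 h. Endpoint values derive from bidirectional curve fitting relative to DMSO.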

[16] = read-out: Interleukin-8 (IL8), CXCL8 (gene 3576); assay: BSK_LPS_IL8: BioMAP Diversity Plus: LPS Assay for Interleukin-8 (IL8) Biomarker Activity (AID 2283078); conditions: primary human HUVEC with PBMC; actives raise or lower the signal
In short: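 Readout is IL-8 by ELISA, taken 24 h after compounds were added to LPS-stimulated endothelial/PBMC co-cultures. Both increases and decreases relative to DMSO control were scored through bidirectional fitting.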

[17] = BSK_LPS_SRB: Viability Assessment in the BioMAP Diversity Plus: LPS Assay (AID 2283079); conditions: primary human HUVEC with PBMC;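 also: total protein by sulforhodamine B absorbance as a cytotoxicity measure; measured one day after compound addition; fitted in both directions against DMSO so loss or gain of signal counts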
In short: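 Readout is SRB absorbance at 560 nm (0.1% stain, TCA-fixed parallel cultures) as a total-protein cytotoxicity measure. Cells: primary human umbilical vein endothelium plus peripheral blood mononuclear cells, 24 h after chemical exposure; DMSO served as baseline.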

[18] = read-out: Transforming growth factor beta 1 (TGFb1), TGFB1 (gene 7040); assay: BSK_KF3CT_TGFb1: BioMAP Diversity Plus: KF3CT Assay for Transforming growth factor beta 1 (TGFb1) Biomarker Activity (AID 2283072); conditions: primary human keratinocytes with fibroblasts; actives raise or lower the signal
In short: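 Read-out: ELISA for TGF-b1 in keratinocyte/foreskin fibroblast human skin co-culture, 24 h after dosing; bidirectional curve fit vs DMSO baseline; gain or loss of signal scored.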

[19] = read-out: Interleukin-1 alpha (IL1a), IL1A (gene 3552); assay: BSK_KF3CT_IL1a: BioMAP Diversity Plus: KF3CT Assay for Interleukin-1 alpha (IL1a) Biomarker Activity (AID 2283070); conditions: primary human keratinocytes with fibroblasts; actives raise or lower the signal
In short: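 IL-1a was detected by ELISA 24 h after chemical treatment of a co-culture of human skin keratinocytes and foreskin fibroblasts. Gain or loss of signal was fitted against the DMSO baseline.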

Measured: AC50

Sequence of E-selectin (Homo sapiens) (P16581 whole entry, looked up): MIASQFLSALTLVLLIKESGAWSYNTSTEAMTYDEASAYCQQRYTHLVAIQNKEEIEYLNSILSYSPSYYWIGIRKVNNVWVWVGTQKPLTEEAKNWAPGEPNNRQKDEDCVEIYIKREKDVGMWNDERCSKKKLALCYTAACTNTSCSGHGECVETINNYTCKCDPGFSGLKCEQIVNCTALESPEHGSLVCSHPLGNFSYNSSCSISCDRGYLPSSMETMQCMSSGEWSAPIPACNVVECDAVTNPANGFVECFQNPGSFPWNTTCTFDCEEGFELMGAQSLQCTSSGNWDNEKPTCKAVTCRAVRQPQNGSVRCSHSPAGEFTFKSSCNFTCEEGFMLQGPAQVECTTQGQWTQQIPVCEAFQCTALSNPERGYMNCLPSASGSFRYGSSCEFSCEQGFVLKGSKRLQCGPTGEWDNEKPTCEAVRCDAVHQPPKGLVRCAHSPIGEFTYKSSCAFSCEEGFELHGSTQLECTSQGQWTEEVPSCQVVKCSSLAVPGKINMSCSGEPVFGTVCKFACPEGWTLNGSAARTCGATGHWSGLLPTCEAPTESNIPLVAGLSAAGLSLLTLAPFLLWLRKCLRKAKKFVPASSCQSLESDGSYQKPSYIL

CCOC(=O)CC(=O)C(F)(F)C(F)(F)F
not listed: [18] | [19]
inactive: all other assays above

CCN=C1C=CC(=C(c2ccc(N(CC)CC)cc2)c2ccc(N(CC)CC)cc2)c2ccccc21
inactive: [2] | [10]
active: [1] 1.37 µM and 1.28 µM | [2] 0.331 µM | [3] 1.42 µM and 1.3 µM | [4] 1.73 µM and 1.47 µM | [5] 1.29 µM and 1.26 µM | [6] 1.42 µM and 854 nM | [7] 1.31 µM and 1.23 µM | [8] 3.19 µM and 3.16 µM | [9] 2.87 µM and 2.44 µM | [11] 1.87 µM and 1.66 µM | [12] 3.2 µM and 2.66 µM | [13] 1.61 µM and 1.54 µM | [14] 2.62 µM and 1.92 µM | CD40, CD40 (gene 958) 244 nM and 1.3 µM | [15] 974 nM and 574 nM | [16] 782 nM and 483 nM | [17] 2.39 µM and 2.33 µM

O=C(Cl)C(F)(F)C(F)(F)C(F)(F)C(F)(F)C(F)(F)C(F)(F)C(F)(F)F
active: [3] 26.4 µM | [16] 20.2 µM and 16.6 µM
inactive: [1] | [2] | [3] | [4] | [5] | [6] | [8] | [9] | [10] | [11] | [12] | [13] | [14] | CD40, CD40 (gene 958) | [15] | [16] | [17]

CNS(=O)(=O)C(F)(F)C(F)(F)C(F)(F)C(F)(F)C(F)(F)C(F)(F)C(F)(F)C(F)(F)F
active: [6] 800 nM and 1.94 µM | [13] 20.4 µM | [17] 22.5 µM
inactive: [1] | [2] | [3] | [4] | [5] | [7] | [8] | [9] | [10] | [11] | [12] | [13] | [14] | CD40, CD40 (gene 958) | [15] | [16] | [17]

Cc1cc(O)c(C(C)(C)C)cc1C(C)(C)C
active: [1] 5.42 µM | [2] 5.28 µM | [3] 4.03 µM | [4] 9.12 µM | [5] 6.54 µM | [6] 5.41 µM | [7] 4.51 µM | [8] 2.89 µM | [9] 3.63 µM | [10] 2.33 µM | [11] 2.05 µM | [18] 3.85 µM | [12] 3.37 µM | [13] 5.96 µM | [14] 3.78 µM | CD40, CD40 (gene 958) 5.28 µM | [15] 6.95 µM | [16] 9.26 µM | [17] 7.74 µM

O=C1C=CC(=O)N1c1ccc(Cc2ccc(N3C(=O)C=CC3=O)cc2)cc1
active: [1] 2 µM | [2] 1.91 µM | [3] 2.7 µM | [4] 3.48 µM | [5] 1.99 µM | [6] 1.5 µM | [7] 2.48 µM | [8] 3.64 µM | [9] 6.7 µM | [10] 1.97 µM | [19] 2.69 µM | [11] 2.2 µM | [18] 3.46 µM | [12] 1.99 µM | [13] 5.44 µM | [14] 5.55 µM | CD40, CD40 (gene 958) 10.4 µM | [15] 12.4 µM | [16] 20 µM | [17] 14.6 µM

Brc1nc2ccccc2s1
not listed: [7]
inactive: all other assays above

NCC(F)(F)C(F)(F)C(F)(F)C(F)(F)C(F)(F)C(F)(F)F
not listed: [18]
inactive: all other assays above

O=C(O)CCC(F)(F)C(F)(F)C(F)(F)C(F)(F)C(F)(F)C(F)(F)C(F)(F)F
inactive: [1] | [2] | [3] | [4] | [5] | [6] | [8] | [9] | [10] | [11] | [12] | [13] | [14] | CD40, CD40 (gene 958) | [15] | [16] | [17]
active: [2] 2.25 µM

O=S(=O)(O)CCC(F)(F)C(F)(F)C(F)(F)C(F)(F)C(F)(F)C(F)(F)C(F)(F)C(F)(F)F
inactive: [1] | [3] | [4] | [5] | [6] | [8] | [9] | [10] | [11] | [12] | [13] | [14] | CD40, CD40 (gene 958) | [15] | [16] | [17]
active: [2] 54.3 µM and 24.7 µM | [5] 30 µM
